# Assay results as given in PubChem BioAssay (Tox21).
# A number with no mark means an inactive call. Activity calls are given as the source filed them. The call rests on the fitted dose curve; in most records, active means well fitted curve in the direction sought with a large enough effect in the repeat runs; inconclusive means weak or mixed curves; inactive means flat fitted curve, though single readings scatter.
# Test: qHTS assay to test for compound auto fluorescence at 590 nm (red) in HEK293 cells (AID 720679)
# Details: red autofluorescence 540/590 nm; series mostly up to 91.3 µM; fluorescence, % of fluorescent control: at the top concentration
# Excerpt: National Center for Advancing Translational Sciences [NCATS]
# NIH Chemical Genomics Center [NCGC]
# U.S. Environmental Protection Agency [EPA]
# National Institutes of Environmental Health Sciences [NIEHS]
# National Toxicology Program [NTP]
# U.S. Food and Drug Administration [FDA]
# Compound auto fluorescence often interferes with screening of the compound library against various biological targets and signaling pathways. Some of these compounds may have fluorophoric properties. Such properties may interfere with the assay outputs resulting in false positives and/or negatives. To decrease such complications and ensure the compound activities are relevant in terms of biological response, the Tox21 10K compound library was screened for auto fluorescence.
# From the fluorophores used as reporter signals in our screening assays, the auto fluorescence equivalencies of compounds against three fluorophores have been evaluated: Triamterene, Fluorescein and Rose Bengal sodium for blue, green and red fluorescence, respectively. The fluorescence intensities were measured using Excitation/Emission wavelengths at 405/460nm, 485/535nm and 540/590nm for blue, green and red labels, respectively. This assay includes the red fluorescence data.
# Tox21 Assay Protocol Summary:
# 2,000 HEK293 cells in 5 uL of culture medium containing 10% dialyzed FBS per well were dispensed into black wall/clear bottom 1536-well plates using a Multidrop Combi Dispenser (Thermo Scientific). The assay plates were incubated for 4-5 hr at 37C to allow cell attachment to the well bottom, followed by the transfer of 23 nL compound or DMSO vehicle by a pintool work station (Kalypsys, San Diego, CA). After the assay plates were incubated overnight at 37C and 5% CO2, fluorescence intensities in the assay plates were measured by an Envision (PerkinElmer, Shelton, CT) plate reader using three labels for measuring blue, green and red fluorescence at […] 460, 535 and 590nm respectively.
# On the % scale 0 is the no-effect control and ±100 the full control effect.
Structure (SMILES),outcome,"fluorescence, % of fluorescent control"
COc1ccc(C(=O)c2ccc(C)cc2)c(O)c1,inactive,
CCCc1nc(C)c2c(=O)[nH]c(-c3cc(S(=O)(=O)N4CCN(CC)CC4)ccc3OCC)nn12,,0.621% [at 46 µM]
C=CC(C)CCC=C(C)C (stereo not given),,-0.108%
O=C(O)c1ccncc1,,-0.158% [at 95.7 µM]
O=[N+]([O-])c1cccc(I)c1,,-0.0331%
CO[C@@H]1COCC[C@@H]1N[C@@H]1CC[C@@](C(=O)N2CCc3ncc(C(F)(F)F)cc3C2)(C(C)C)C1,,0.117%
O=C(OCCOCCOCCOC(=O)c1ccccc1)c1ccccc1,,0.202%
O=C(N[C@@H](Cc1ccccc1)[C@@H](O)C(=O)N1C[C@@H](O)[C@@H](O)C1)c1cc2cc(Cl)ccc2[nH]1,,-0.633%
O=C(O)c1cc(C(=O)O)c(C(=O)O)cc1C(=O)O,,0.161%
O=S(=O)(O)c1cc(Cl)c(Cl)cc1Cl,,0.113%
CCCCCCCCCCCCSCCOCCO,,-0.003% [at 46 µM]
CC(C)Cc1nccs1,,-0.147% [at 95.7 µM]
Cc1ccc(NC(=O)c2ccc(CN3CCN(C)CC3)cc2)cc1Nc1nccc(-c2cccnc2)n1,,-0.279% [at 46 µM]
OCCCO,,0.133% [at 203 µM]
Cc1cccc(C)c1NC(=O)CN1CCCC1,,0.033% [at 46 µM]
CC(C)(C)NCC(O)COc1ccc(NC(=O)NC2CCCCC2)cc1 (stereo not given),,0.0444% [at 46 µM]
C[Si](C)(C)O[Si](C)(C)O[Si](C)(C)C,,0.0003%
CCOC(=O)CC(O)(CC(=O)OCC)C(=O)OCC,,0.155%
CCCCCCCCNC,,-0.146%
Cc1cc(SC2=C(O)C[C@@](CCc3ccc(N)cc3)(C(C)C)OC2=O)c(C(C)(C)C)cc1CO,,0.0024%

Structure (SMILES),outcome,"fluorescence, % of fluorescent control"
CC(C)(C)c1ccc(CCC=O)cc1,,-0.392%
CCC(C)CCCC(C)(C)O (stereo not given),,-0.616%
CCOCCn1c(N2CCCN(C)CC2)nc2ccccc21,,-0.217% [at 46 µM]
CCCCCCCCCCCCCCCCC(=O)O,,0.219% [at 46 µM]
CCc1c(C)[nH]c2c1C(=O)C(CN1CCOCC1)CC2 (stereo not given),,0.192% [at 18.6 µM]
O=C(O)c1ccccc1-n1cc(C(=O)O)c(=O)c2cc(Nc3c(F)cc(F)cc3Cl)c(Cl)cc21,,0.234%
Clc1ccccc1-c1nc(-c2ccncc2)no1,,-0.0173% [at 46 µM]
CC1(C)CC(=O)CC(C)(C)N1,,0.559%
CCCCCCCCCC(C)C=O (stereo not given),,-0.534%
Nc1ccc(C(=O)Oc2ccccc2)c(O)c1,,0.0959% [at 46 µM]
C=CC(O)CCCCC (stereo not given),,-0.219%
C/C(=C\C(C)CC(C)CC(C)C)C1CC(=O)OC1=O (stereo not given),,-0.193%
C=C[Si](OCC)(OCC)OCC,,0.149%
CCCOC(C)=O,,-0.0094%
O=C(O)c1cccc(C(=O)O)c1C(=O)O,,0.311%
CCOc1ccccc1O,,-0.0937%
C=CCCC,,0.221% [at 95.7 µM]
COc1cc(CNC(=O)CCCC/C=C/C(C)C)ccc1O,inactive,
NCCOCCOCCN,,0.014%
CCCCOc1ccc(N)cc1,,-0.245%
